Growth data for 39 molecules are collected here from PubChem BioAssay (NCI).

About 83,000 compounds went through this panel and 20% of them were active in at least one assay; those are over-represented in the sample as a whole.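 The endpoint reported here, percent growth, reads 100 for growth as untreated, 0 for no net growth and -100 for all cells dead.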 Unmarked numbers belong to inactive results. The source made the active and inactive calls. The calls were made as follows: active = growth percent below 10; inactive = the rest.

The subject of the test is OVCAR-8 ovarian. In words: NCI-60 one-dose screen, 48 h (100 = growth as untreated, 0 = no growth, -100 = all killed). Conditions: 10 µM unless noted.
For the molecule `Cc1cc(C)c(S(=O)(=O)N2CCN(c3cc4c(cc3F)c(=O)c(C(=O)O)cn4C3CC3)CC2)c(C)c1`, the growth was 59.5%.

With `CCn1cc(C(=O)O)c(=O)c2cc(F)c(N3CCN(S(=O)(=O)c4ccc(OC)c(OC)c4)CC3)cc21`, the growth was 102%.

Turning to `Cc1ccc(S(=O)(=O)OCC(=O)Nc2ccc(C(=O)O)c(O)c2)cc1`, the growth is 97.7%.

`O=S(=O)(c1ccccc1)n1ccc(-c2ccc3c(c2)CCO3)n1`: the growth is 84%.

Regarding `Clc1ccc(-c2nc(-c3ccco3)cn3ccnc23)cc1`, the growth is 49.8%.

Take `CCn1cc(C(=O)O)c(=O)c2cc(F)c(N3CCN(S(=O)(=O)c4cccc5ccccc45)CC3)cc21`: the growth is 8.43% (active).

Regarding `O=P([O-])(O)OP(=O)([O-])O.[NH-][C@H]1CCCC[C@@H]1[NH-].[OH-].[OH-].[Pt+4]`, the growth was 101%.

Consider `O=C(CC(O)c1ccncc1)c1ccccc1` (centres undefined), for which the growth is -36.8% (active).

Regarding `O=c1oc2c([nH]c3ccc4ccccc4c32)c2ccccc12`, the growth is 104%.

`Nc1c(C(=O)Nc2ccccc2)sc2nc3c(cc12)CCC3`: the growth is 88.2%.

On to `COc1ccc(C2CC(c3cccs3)=NN2c2ccc(S(=O)(=O)NC(=O)NCc3cccc(OC)c3)cc2)cc1` (centres undefined), for which the growth was 107%.

As for `COc1cc(NC(=O)CSc2nc3ccc(C)cc3c(=O)n2-c2ccccc2)cc(OC)c1OC`, the growth was 87.4%.

Consider `Cc1ccc(S(=O)(=O)OC2COCOC2C(OS(=O)(=O)c2ccc(C)cc2)C2OCOCC2OS(=O)(=O)c2ccc(C)cc2)cc1` (centres undefined), for which the growth is 103%.

With `CC(=O)Nc1ccc(S(=O)(=O)N2C(=O)CCC2C(=O)Nc2ccc(Br)cc2)cc1` (centres undefined), the growth is 47.5%.

Consider `O=C(O)c1ccc(-n2c(=O)c3ccccc3c3ccccc3c2=O)cc1`, for which the growth is 111%.

Consider `CS(=O)(=O)N(c1cc(-c2ccc3ncnc(Nc4cccc(Cl)c4)c3c2)cnc1Cl)S(C)(=O)=O`, for which the growth was 23.8%.

For the molecule `CN(C)c1ncc(-c2ccc(C(F)(F)F)cc2)c(NC2CCCCCC2)n1`, the growth is 49.8%.

For `O=S(=O)(NCCNc1cc(-c2cn(-c3ccccc3)nc2-c2ccccc2)ccn1)c1cccc2ccccc12`, the growth was 56%.

With `CC/C=C\C[C@H](O)C/C=C1/C(=O)C(Cl)=C[C@@H]1C/C=C\CCCC(=O)O`, the growth is 10.9%.

In the case of `CC[C@H](C)[C@@H]1NC(=O)[C@H]([C@@H](C)O)NC(=O)C(Cc2ccccc2)NC(=O)[C@@H]2CCCN2C(=O)C(C(C)C)NC(=O)C(Cc2ccccc2)NC(=O)CNC(=O)[C@@H]2CCCN2C1=O` (some centres undefined), the growth is 68.3%.

As for `O=C(Nc1cc(C(F)(F)F)cc(C(F)(F)F)c1)Nc1ccc(OCc2nnc(-c3ccc(Cl)cc3)o2)c(F)c1`, the growth was 10.6%.

With `Oc1ccc(N=Cc2ccccc2)cc1`, the growth is 86.8%.

Take `Nc1ccccc1C#C/C=C\C#Cc1cccc(O)c1`: the growth was 84.9%.

On to `CCn1cc(C(=O)O)c(=O)c2cc(F)c(N3CCN(S(=O)(=O)c4ccc(Cl)cc4Cl)CC3)cc21`, for which the growth was 5.84% (active).

For `COc1cc(CNC(=O)CSc2nc3ccccc3c(=O)n2Cc2cc(OC)c(OC)c(OC)c2)cc(OC)c1OC`, the growth is 96.4%.

As to `COc1cc(CCn2nnc3c(NCCCCO)ncnc32)cc(OC)c1`, the growth is 101%.

Take `C/C(=C\c1csc(C)n1)[C@@H]1C[C@@H]2O[C@]2(C)CCC[C@H](C)[C@H](O)[C@@H](C)C(=O)C(C)(C)[C@@H](O)CC(=O)N1`: the growth was -74% (active).

Turning to `COc1ccc(S(=O)(=O)N2CCN(c3cc4c(cc3F)c(=O)c(C(=O)O)cn4C3CC3)CC2)c(OC)c1`, the growth is 92.4%.

For `CC[C@]1(O)C[C@@H]2CN(Cc3c([nH]c4ccccc34)[C@@](C(=O)OC)(c3cc4c(cc3OC)N(C)[C@H]3[C@@](O)(C(=O)OC)[C@H](OC(C)=O)[C@]5(CC)[C@@H]6C[C@@H]6CN6CC[C@]43[C@@H]65)C2)C1`, the growth was 11.9%.

For the molecule `COC1=CC(c2ccc[nH]2)=N/C1=C\c1[nH]c(C)c(C(=O)CCCCC(=O)Oc2ccc3c(c2)CCC2C3CC[C@]3(C)[C@@H](O)CC[C@@H]23)c1C` (some centres undefined), the growth is 70.8%.

In the case of `N#Cc1ncc(-c2ccc(F)c(F)c2F)c(NC2CCCCCC2)n1`, the growth was 86.1%.

As to `O=C(O)c1cn(C2CC2)c2cc(N3CCN(S(=O)(=O)c4ccc(Cl)c(Cl)c4)CC3)c(F)cc2c1=O`, the growth is 5.48% (active).

Take `CCCCCCCCCCCCOB(OCCCCCCCCCCCC)OCCCCCCCCCCCC`: the growth is 101%.

As to `CNC(C)=O`, the growth was 102%.

With `COc1cc2nc(N3CCC[C@@H](NC4=CC(=O)c5ccccc5C4=O)C3)nc(N)c2cc1OC`, the growth was -41.2% (active).

On to `COC(=O)[C@H]1[C@H](OC)[C@@H](OC(=O)/C=C/c2ccncc2)CC2CN3CCc4c([nH]c5cc(OC)ccc45)[C@@H]3C[C@@H]21` (some centres undefined), for which the growth was 81%.

Take `Clc1nc(-c2cccnc2)nc2sc3c(c12)CCCCCC3`: the growth is 103%.

For `O=c1oc2cc(OS(=O)(=O)c3ccc(F)cc3)ccc2c2c1CCCCC2`, the growth was 77.6%.

Regarding `CC(=O)C1CCC(C)=CC1=O` (centres undefined), the growth is 100%.
